Where “and” joins values, the source holds several entries; their conditions need not be identical. Equal values may be shown once. Compounds without any hit were thinned out: in the full panel of roughly 83,000, 20% have a hit.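 A percent growth of 40 corresponds to 60% growth inhibition; 0 means no net growth; -100 means all cells died. Active threshold: below 10.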 Calls of active or inactive are those of the source.
tested on: HL-60(TB) leukemia; assay: NCI-60 one-dose screen, 48 h (100 = growth as untreated, 0 = no growth, -100 = all killed); conditions: 10 µM unless noted

Compound | growth
N=c1c2ccccc2nc2n1CCCCC2 | 130% (inactive)
CN1CCN(c2nc(-c3cccc4ccccc34)nc3sc4c(c23)CCCCCC4)CC1 | 91.6% (inactive)
COc1ccc(NC2=NC(C)(CO)CS2)cc1 (centres undefined) | 91.1% (inactive)
COc1ccc(-n2nnc(C(=O)O)c2-c2cc(OC)c(OC)c(OC)c2)cc1 | 98.8% (inactive)
O=C(CN1CCN(c2cc3c(cc2F)c(=O)c(C(=O)O)cn3C2CC2)CC1)Nc1ccc(Cl)cc1 | 89.5% (inactive) and 98.4% (inactive)
CCn1c(Cc2ccccc2Nc2c(Cl)cccc2Cl)nnc1SCC(=O)Nc1ccccc1C(F)(F)F | 86.9% (inactive)
C=C(CBr)[C@@H]1CC[C@]2(COC(C)=O)CC[C@]3(C)[C@H](CC[C@@H]4[C@@]5(C)CCCNC(C)(C)[C@@H]5CC[C@]43C)[C@@H]12 | -8.09% (active)
O=C(O)c1ccccc1Cc1ccc(F)c2ccccc12 | 98.1% (inactive) and 91.1% (inactive)
N#CC1(Nc2ccc3c4c(cccc24)CC3)CCCCC1 | 72.2% (inactive)
Nc1c(C(=O)Nc2ccccn2)sc2nc3c(cc12)CCCCCC3 | -22.2% (active)
COc1cc(/C=N/NC(=O)Cn2c(-c3ccc(C)o3)nc3ccccc32)ccc1OCc1ccccc1 | 87.4% (inactive)
COCCn1cc(-c2nc(-c3cccnc3)cs2)c2cc(F)ccc21 | 93.4% (inactive)
O=C(O)CCCN1C(=O)C2C3CCC(C3)C2C1=O (centres undefined) | 116% (inactive)
CNC(=O)c1cc(Oc2ccc(NC(=O)Nc3ccc(Cl)c(C(F)(F)F)c3)cc2)ccn1 | -35.3% (active) and 23.3% (inactive)
Cn1cc(-c2csc(-c3c[nH]c4ccc(Br)cc34)n2)c2ccnc(Cl)c21 | 66.8% (inactive)
CCN(CC)CCNC(=O)c1ccc(NCN2C(=O)NC(c3ccccc3)(c3ccccc3)C2=O)cc1 | 107% (inactive) and 105% (inactive)
CCCCCCCCCCCC[n+]1ccc(C(N)=O)cc1 | -26.3% (active)
CNCCCNCCCCNCCCN1C(=O)c2ccc3c4c(ccc(c24)C1=O)C(=O)N(CCCNCc1ccccc1OC)C3=O | 23% (inactive)
C=C1C(=O)O[C@H]2[C@H]1CC/C(Cn1cc(CNC(=O)c3cc4ccccc4[nH]3)nn1)=C\CC[C@@]1(C)O[C@@H]21 | -20.8% (active)
N#CCCN1C(=O)CCC1C(=O)O (centres undefined) | 85.9% (inactive)
NC(=O)c1cc(Cl)ccc1NC(=O)c1ccccc1-c1ccccc1 | 1.29% (active)
Cc1cc(C(C)(C)C)ccc1S | 111% (inactive)
CCCCCCOc1ccc(C2(Cl)c3ccccc3N(C)c3ccccc32)cc1 | 65.4% (inactive)
CCc1ncnc2c1ccn2C(C)c1ccc(OC)c(F)c1 (centres undefined) | 31.7% (inactive)

From PubChem BioAssay (NCI)
